# Structures can show the parent of a compound that is named as a salt. ± gives the standard deviation of the averaged measurements.
# System: Toxoplasma gondii RH (in HFF)
# Test: parasite growth relative to the screen mean (all compounds = 100%); higher = less inhibition of parasite growth
# Conditions: 5 µM; 72 h; oxygen 21 %
# Summary of the method: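 Parasite growth was reported relative to the screen mean. In that scale, the mean of all compounds equals 100%, and values are averaged over two screens. Compounds from 10 mM DMSO stocks were pin-transferred to 5 µM final onto confluent human foreskin fibroblasts in 96-well plates, infected within 2 h with RH β-Gal–GFP Toxoplasma (MOI 1:5) and grown 72 h at 21% O2, with parasite number read by a CPRG β-Gal assay against in-plate standard curves. Uninfected host-cell viability was checked with CellTiter-Blue.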
row,Structure (SMILES),parasite growth
1,CC1Nc2ccc(Cl)cc2S(=O)(=O)N1 (centres undefined),105 ± 84%
2,O=c1cc(-c2ccccc2)oc2cc(O)c(O)c(O)c12 [Baicalein],173 ± 30%
3,CCN(CC)CCOC(=O)c1cc(Cl)c(N)cc1OC [SDZ 205-557 hydrochloride],105 ± 6.7%
4,Cn1cc(C2=C(c3cn(CCCSC(=N)N)c4ccccc34)C(=O)NC2=O)c2ccccc21 [Ro 31-8220 mesylate],< 0%
5,O=C(NCCCCCCNC(=O)ON=C1CCCCC1)ON=C1CCCCC1,28.7 ± 2.9%
6,Nc1ccc(-c2nc3ccc(-c4nc5ccc(N)cc5[nH]4)cc3[nH]2)cc1,89.6 ± 5.3%
7,O=C(NCCN1CCCCC1)c1ccc(I)cc1 [N-[2-(Piperidinylamino)ethyl]-4-iodobenzamide],118 ± 12%
8,"Nc1nc2c(nc(Br)n2[C@@H]2O[C@@H]3COP(=O)(O)O[C@H]3[C@H]2O)c(=O)[nH]1 [8-Bromo-cGMP, sodium salt]",133 ± 26%
9,O=C(O)C1CCCN(CCC=C(c2ccccc2)c2ccccc2)C1 (centres undefined),122 ± 26%
10,O=C(O)c1c(Sc2ccccc2)c2cc(Cl)ccc2n1Cc1ccc(Cl)cc1,88.5 ± 6.7%
11,CC1(C)CCC(C)(C)c2cc(C(=O)Nc3ccc(C(=O)O)cc3)ccc21,113 ± 4.7%
12,OC(CNCC(O)C1CCc2cc(F)ccc2O1)C1CCc2cc(F)ccc2O1 (centres undefined) [Nebivolol hydrochloride],46 ± 23%
13,COc1ccc2[nH]c(C(=O)c3ccccc3)cc2c1,38.5 ± 2.6%
14,Fc1ccc(C(c2ccc(F)cc2)N2CCN(C/C=C/c3ccccc3)CC2)cc1 [Flunarizine dihydrochloride],56.3 ± 12%
15,Cc1nn(C)c2nc(NNC(=O)Nc3cc(Cl)nc(Cl)c3)cc(C(C)C)c12,97.4 ± 3%
16,Clc1cccc(Cl)c1NC1=NCCN1 [Clonidine hydrochloride],153 ± 28%
17,Nc1c(Br)cc(Br)cc1CN[C@H]1CC[C@H](O)CC1 [Ambroxol hydrochloride],136 ± 3.2%
18,CC(O)(C(=O)Nc1ccc(S(=O)(=O)c2ccccc2)cc1)C(F)(F)F (centres undefined),59.3 ± 19%
19,O=C1Cc2c([nH]c3ccc(Br)cc23)-c2ccccc2N1 [Kenpaullone],100 ± 12%
20,CN1Cc2c(C(=O)OC(C)(C)C)ncn2-c2ccsc2C1=O,55.6 ± 4.8%

row,Structure (SMILES),parasite growth
1,COC(=O)[C@H](NC(=O)c1cc(-c2ccccc2)nc2ccccc12)c1ccccc1,112.7 ± 0.18%
2,Cc1sc(N)c(C(=O)c2cccc(C(F)(F)F)c2)c1C,141 ± 7.3%
3,NCC(O)(CS(=O)(=O)O)c1ccc(Cl)cc1 (centres undefined) [2-Hydroxysaclofen],132 ± 20%
4,O=C1c2ccccc2S(=O)(=O)N1CCCCN1CCN(c2ncccn2)CC1 [Ipsapirone],160 ± 46%
5,COc1cc2c(cc1OC)-c1c/c(=N\c3c(C)cc(C)cc3C)n(C)c(=O)n1CC2 [Trequinsin hydrochloride],124 ± 37%
6,COC(=O)Nc1ccc2[nH]cc(CCNC(C)=O)c2c1,81 ± 2.9%
7,CCN(CC)CCCCNc1ncc2cc(-c3c(Cl)cccc3Cl)c(NC(=O)NC(C)(C)C)nc2n1,< 0%
8,COc1ccc(Nc2nccc(NCCO)n2)cc1 [Cardiogenol C hydrochloride],122 ± 4.2%
9,O=C(O)C1=CCCNC1 [Guvacine hydrochloride],132.34 ± 0.044%
10,CCOC(=O)C1=C(COCCN)NC(C)=C(C(=O)OC)C1c1ccccc1Cl (centres undefined) [Amlodipine besylate],87.9 ± 30%
11,COc1ccccc1N1CCN(CCN2C(=O)c3ccccc3C(C)(C)C2=O)CC1 [ARC 239 dihydrochloride],108 ± 47%
12,c1ccc(CN(CC2=NCCN2)c2ccccc2)cc1 [Antazoline hydrochloride],114 ± 25%
13,"FC(F)(F)c1cc(COC2CCCNC2c2ccccc2)cc(C(F)(F)F)c1 [L-733,060 hydrochloride]",29.6 ± 16%
14,COc1ccc(CCCOC(Cn2ccnc2)c2ccc(OC)cc2)cc1 (centres undefined),95.6 ± 24%
15,Cc1ccccc1C(=O)c1ccc(Nc2ccc(Br)cc2N)cc1Cl,172 ± 48%
16,COc1ccccc1C1(O)CCN(CCCn2c3ccccc3c3ccccc32)CC1 [NNC 05-2090 hydrochloride],< 0%
17,CN(C)CCCC1(c2ccc(F)cc2)OCc2cc(C#N)ccc21 (centres undefined) [Citalopram hydrobromide],122 ± 3.6%
18,O=C(c1ccc(F)cc1)C1CCN(CCn2c(=O)[nH]c3ccccc3c2=O)CC1 [Ketanserin tartrate],183 ± 33%
19,CSc1nc(NC2CCCC2)c([N+](=O)[O-])c(NC2CCCC2)n1,35.6 ± 32%
